Records with an inconclusive call do not appear. Entries that show only a call come without a potency. The source made the active and inactive calls. The call rests on the fitted dose curve; in most records, active means well fitted cell-killing curve with a large enough effect; inconclusive means small, poorly fitted or top-dose-only effect; inactive means flat fitted curve, though single readings scatter.
Potency means the concentration at half of the fitted maximal effect.

This test is described as follows: NCATS anti-infectives library activity on HEK293 viability as a counter-qHTS vs the C. elegans viability qHTS (AID 1745854). Particulars: HEK293 viability counter-screen; series mostly up to 41.8 µM. The essentials: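 CellTiter-Glo luminescence, read on a CCD imager, scored viability of HEK293 cells after 24 hr compound exposure at 37C. Library tested in several concentrations, 1:5 steps, up to 41.7 uM; digitonin served as control.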
(In qHTS, concentration-response curves come from the screen itself.)
As for `CC(C)=CCC/C(C)=C/CC/C(C)=C/C=C/C(C)=C/C(=O)O`, the Potency entry was “inactive”.

On to `CC(=O)OC(C)(C)CCC(=O)[C@](C)(O)C1[C@H](O)C[C@@]2(C)C3CC=C4C(C[C@H](O)[C@@H](O)C4(C)C)[C@]3(C)C(=O)C[C@]12C` (some centres not stated), for which the Potency entry is “inactive”.

Take `Cc1cnc(C(=O)N[C@H]2CCCCC/C=C\[C@@H]3C[C@@]3(C(=O)NS(=O)(=O)C3CC3)NC(=O)[C@@H]3C[C@@H](Oc4nc5ccccc5c5ccccc45)CN3C2=O)cn1`: the Potency entry is “inactive”.

Regarding `CC(=O)O[C@@]1(C)C[C@@H](O)[C@]2(O)C=CO[C@@H](OC3OC(CO)C(O)C(O)C3O)[C@@H]21` (some centres not stated), the Potency result was “inactive”.

In the case of `OC[C@H]1O[C@@H](Oc2c(O)cc(O)cc2/C=C/c2ccc(O)cc2)[C@H](O)[C@@H](O)[C@@H]1O`, the Potency entry was “inactive”.

For `C=CC(=O)N1C/C(=C\c2ccc([N+](=O)[O-])cc2)C(=O)/C(=C/c2ccc([N+](=O)[O-])cc2)C1`, the Potency is 1.41 µM (active).

In the case of `CS(=O)(=O)c1cc(-c2ccccc2)cc(S(=O)(=O)c2ccc(CN)s2)c1`, the Potency entry is “inactive”.

As to `COc1ccc(-c2sc(NC(=O)C(C)(C)C)nc2C)cc1S(=O)(=O)Nc1ccc(O)cc1`, the Potency result is “inactive”.

Take `CC(C)(C)OC(=O)N[C@H]1CCCCC/C=C\[C@@H]2C[C@@]2(C(=O)NS(=O)(=O)C2CC2)NC(=O)[C@@H]2C[C@@H](OC(=O)N3Cc4cccc(F)c4C3)CN2C1=O`: the Potency result was “inactive”.

In the case of `O=c1cc(-c2ccc(O)cc2)oc2cc(O)c(O)c(O)c12`, the Potency result is “inactive”.

`COc1cc(O)c2c(=O)cc(-c3ccc(O)cc3)oc2c1`: the Potency result was “inactive”.

Regarding `CC(=O)Nc1ccc(C)c(C(=O)N[C@H](C)c2cccc3ccccc23)c1`, the Potency result is “inactive”.

These data come from PubChem BioAssay (NCATS).
